Experimental data published in PubChem BioAssay (NCATS).
Results filed as inconclusive are left out. The source made the active and inactive calls. Unless noted, calls come from the whole dose curve; as a rule, active = well fitted curve in the direction sought with a large enough effect; inconclusive = small, poorly fitted or top-dose-only effect, or another doubt; inactive = no such curve, though single readings can be large; an effect the other way counts as inactive or inconclusive.

What was measured:
[1] = Cytometric Cell-Based qHTS for Inhibitors of the mTORC1 Signaling Pathway in MEF (Tsc2-/-, p53-/-) Cells (AID 2660); conditions: mTORC1 pathway cytometry; series mostly up to 38.3 µM;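 note: Tsc2 and p53 null MEFs carrying empty vector with compound for 24 h; percent of cells above a phospho-rpS6 to PI ratio cutoff in each well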
Summary of the method: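 Readout: Alexa-488 phospho-rpS6 (Ser235/236) intensity divided by PI intensity, thresholded against 7.5 nM rapamycin wells and reported as % positive cells. PI cell count served as the viability measure. Compound exposure was 24 hrs at 37 degree Celsius.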

[2] = High Content Imaging Cell-Based qHTS for Inhibitors of the mTORC1 Signaling Pathway in MEF (Tsc2-/-, p53-/-) Cells (AID 2666); conditions: series mostly up to 38.3 µM;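 note: percent of cells scored positive for phospho-rpS6 Ser235/236 immunostaining by imaging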
Summary of the method: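 MEF Tsc2-/- p53-/- (empty vector), DMEM/10% FBS; cpd 24 h 37 °C; PFA fix, Alexa-488 p-rpS6 S235/236 Ab, Hoechst; imaged; rapamycin-defined inhibition; % positive cells/well.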

[3] = Cytometry Cell-Based qHTS for Inhibitors of the mTORC1 Signaling Pathway in MEF cells (AID 2668); conditions: mTORC1 pathway readout; series mostly up to 38.3 µM;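 note: Tsc2-/- p53-/- mouse embryonic fibroblasts stably re-expressing wild-type Tsc2; percent cells positive for phospho-rpS6 Ser235/236 relative to propidium iodide stain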
Summary of the method: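 WT MEFs (Tsc2-/-, p53-/- stably re-expressing WT Tsc2) in DMEM + 10% FBS received compounds 24 hrs after plating, for 24 hrs at 37 degree Celsius. Fixed cells stained with Alexa-488 anti-phospho-rpS6 Ser235/236 and propidium iodide; laser-scanning cytometry read-out.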

[4] = target: Ubiquitin carboxyl-terminal hydrolase 2 (Homo sapiens) (UniProt O75604); experiment: qHTS Validation Assay for Inhibitors of Ubiquitin-specific Protease USP2a Using CHOP2 as the Reporter (AID 463106); conditions: USP2a cleavage of CHOP2 reporter, enzymatic; series mostly up to 38.3 µM
Summary of the method: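 Fluorescence read-out at Ex 485nm/Em 531nm after 60min RT, following addition of 25nM Ub-CHOP2 plus 25nM reporter substrate to USP2 core (10nM) pretreated 30min with compound. Data normalized to NEM full inhibition; concentration-response curves fitted.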

[5] = target: DNA polymerase III PolC-type (Bacillus subtilis (strain 168)) (UniProt P13267); experiment: qHTS Validation Assay for the Inhibitors of DNA Replication in Gram-Positive Bacteria (AID 485295); conditions: Gram-positive bacterial DNA replication assay; series mostly up to 57.1 µM;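 note: PicoGreen fluorescence of double-stranded DNA made on primed circular M13 template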
Summary of the method: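 Reconstituted B. subtilis holoenzyme (Pol III, beta clamp, SSB, primase) was preincubated with compound at room temperature, then given single-stranded circular M13Gori plus dNTPs and NTPs. EDTA-containing PicoGreen stopped the reaction, and dsDNA product was read by fluorescence.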

[6] = target: Tumor susceptibility gene 101 protein (Homo sapiens) (UniProt Q99816); experiment: qHTS Validation Assay for Iinhibitors of HIV-1 Budding by Blocking the Interaction of PTAP/TSG101 (AID 485342; calls by dose curve); conditions: TSG101-PTAP binding, fluorescence polarization, 4-point titration; series mostly up to 115 µM
Summary of the method: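 Tsg101 binding domain (10 uM final) in pH 7.5 HEPES/NaCl/Tween 20/EDTA/TCEP buffer was mixed with pin-transferred compounds, then FITC-labeled PTAP peptide (50 nM final) was added; after 20 min at r.t., fluorescence polarization was read.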

[7] = qHTS Validation Assay to Find Inhibitors of Chronic Active B-Cell Receptor Signaling (AID 485345; active = well fitted curve in the direction sought with a large enough effect in the main read-out, with a control signal flat, not every such curve was filed as active); conditions: ABC-DLBCL cells, chronic BCR signaling reporter, CBG luciferase; series mostly up to 46.1 µM
Summary of the method: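 TMD8 ABC-DLBCL cells stably carrying doxycycline-inducible IkappaBalpha–green luciferase fusion plus unfused red luciferase; compounds 46 uM to 3 nM, 4 h at 37C with doxycycline. Corrected green/red luminescence ratio normalized to 10 uM MG-132 and basal cell wells; curves fitted.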

[8] = Validation screen for small molecules that induce DNA re-replication in MCF 10A normal breast cells (AID 463097); conditions: MCF 10A cells, DNA re-replication phenotype imaging; series mostly up to 46.1 µM; note: nearly all actives have a fitted effect of over 60% in size
Summary of the method: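 Readout: Hoechst nuclear fluorescence intensity, 405 ex / 500-530 em, by scanning plate imager; re-replication scored as increase in nuclei with elevated DNA content. Cells exposed to compound 48 hr, 37 C, 5% CO2 beforehand.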

[9] = High Content Imaging Cell-Based qHTS for Inhibitors of the mTORC1 Signaling Pathway in MEF Cells (AID 2667); conditions: series mostly up to 38.3 µM;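 note: Tsc2-/- p53-/- MEFs stably re-expressing wild-type Tsc2 exposed 24 h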
Summary of the method: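 Read-out is the share of phospho-rpS6-positive cells per well, from Hoechst-normalized Alexa-488 Ser235/236 staining imaged on IN Cell. Cells: WT Tsc2-expressing Tsc2-/-, p53-/- MEFs exposed to compound for 24 hrs.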

Measured: Potency

Chain of Ubiquitin carboxyl-terminal hydrolase 2 (Homo sapiens) (O75604 whole entry, looked up): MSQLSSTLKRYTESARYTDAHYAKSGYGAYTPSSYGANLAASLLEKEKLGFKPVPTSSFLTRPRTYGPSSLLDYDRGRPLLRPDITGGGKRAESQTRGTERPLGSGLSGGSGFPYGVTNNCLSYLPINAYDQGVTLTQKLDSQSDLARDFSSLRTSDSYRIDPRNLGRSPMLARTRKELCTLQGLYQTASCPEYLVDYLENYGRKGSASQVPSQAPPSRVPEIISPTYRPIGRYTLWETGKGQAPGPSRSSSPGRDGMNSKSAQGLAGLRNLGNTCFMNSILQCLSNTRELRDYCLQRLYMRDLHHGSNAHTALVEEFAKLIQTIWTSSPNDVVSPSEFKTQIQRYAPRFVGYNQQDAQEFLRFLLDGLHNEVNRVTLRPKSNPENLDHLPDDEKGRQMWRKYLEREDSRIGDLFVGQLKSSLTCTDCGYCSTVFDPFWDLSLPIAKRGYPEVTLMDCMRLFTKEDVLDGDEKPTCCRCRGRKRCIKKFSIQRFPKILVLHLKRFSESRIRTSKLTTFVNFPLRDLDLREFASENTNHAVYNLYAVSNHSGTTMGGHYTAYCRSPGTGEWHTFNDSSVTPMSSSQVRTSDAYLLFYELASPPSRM
Chain of DNA polymerase III PolC-type (Bacillus subtilis (strain 168)) (P13267 whole entry, looked up): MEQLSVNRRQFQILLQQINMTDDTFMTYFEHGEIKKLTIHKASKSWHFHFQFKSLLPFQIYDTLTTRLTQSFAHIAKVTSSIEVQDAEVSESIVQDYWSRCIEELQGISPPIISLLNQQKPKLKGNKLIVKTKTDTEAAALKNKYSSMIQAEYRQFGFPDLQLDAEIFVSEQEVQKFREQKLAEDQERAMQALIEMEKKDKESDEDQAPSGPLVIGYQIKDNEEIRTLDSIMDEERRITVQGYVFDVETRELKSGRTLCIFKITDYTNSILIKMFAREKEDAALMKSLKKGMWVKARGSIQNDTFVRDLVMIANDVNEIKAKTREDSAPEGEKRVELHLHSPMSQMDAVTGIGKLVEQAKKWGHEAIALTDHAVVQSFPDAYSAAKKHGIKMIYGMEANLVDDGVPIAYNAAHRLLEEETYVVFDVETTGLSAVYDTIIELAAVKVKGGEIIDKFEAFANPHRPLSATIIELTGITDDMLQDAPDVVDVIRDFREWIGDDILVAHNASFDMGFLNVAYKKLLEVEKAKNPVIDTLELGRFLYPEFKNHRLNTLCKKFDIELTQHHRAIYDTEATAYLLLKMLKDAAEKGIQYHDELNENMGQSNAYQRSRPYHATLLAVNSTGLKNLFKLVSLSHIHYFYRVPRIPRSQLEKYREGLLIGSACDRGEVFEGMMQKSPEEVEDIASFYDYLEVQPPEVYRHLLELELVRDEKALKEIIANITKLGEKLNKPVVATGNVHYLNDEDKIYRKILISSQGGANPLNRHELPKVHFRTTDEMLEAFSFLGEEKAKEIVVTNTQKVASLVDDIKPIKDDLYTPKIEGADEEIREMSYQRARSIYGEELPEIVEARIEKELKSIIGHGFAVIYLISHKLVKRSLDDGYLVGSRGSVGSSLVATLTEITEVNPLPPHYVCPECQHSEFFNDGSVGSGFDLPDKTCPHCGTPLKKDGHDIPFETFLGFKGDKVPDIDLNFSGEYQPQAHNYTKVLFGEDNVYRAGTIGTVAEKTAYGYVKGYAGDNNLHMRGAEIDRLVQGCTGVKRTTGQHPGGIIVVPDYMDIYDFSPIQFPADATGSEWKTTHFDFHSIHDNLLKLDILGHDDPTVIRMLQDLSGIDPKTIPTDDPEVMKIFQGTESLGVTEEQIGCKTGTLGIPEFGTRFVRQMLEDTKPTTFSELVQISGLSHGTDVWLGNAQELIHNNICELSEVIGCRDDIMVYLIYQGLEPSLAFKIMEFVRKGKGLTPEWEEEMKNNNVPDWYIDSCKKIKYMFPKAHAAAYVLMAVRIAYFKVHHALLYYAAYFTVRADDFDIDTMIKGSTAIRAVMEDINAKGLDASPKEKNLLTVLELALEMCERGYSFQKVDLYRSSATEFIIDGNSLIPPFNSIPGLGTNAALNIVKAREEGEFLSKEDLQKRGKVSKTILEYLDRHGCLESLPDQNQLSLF
Chain of Tumor susceptibility gene 101 protein (Homo sapiens) (Q99816 whole entry, looked up, the tested form may be a part): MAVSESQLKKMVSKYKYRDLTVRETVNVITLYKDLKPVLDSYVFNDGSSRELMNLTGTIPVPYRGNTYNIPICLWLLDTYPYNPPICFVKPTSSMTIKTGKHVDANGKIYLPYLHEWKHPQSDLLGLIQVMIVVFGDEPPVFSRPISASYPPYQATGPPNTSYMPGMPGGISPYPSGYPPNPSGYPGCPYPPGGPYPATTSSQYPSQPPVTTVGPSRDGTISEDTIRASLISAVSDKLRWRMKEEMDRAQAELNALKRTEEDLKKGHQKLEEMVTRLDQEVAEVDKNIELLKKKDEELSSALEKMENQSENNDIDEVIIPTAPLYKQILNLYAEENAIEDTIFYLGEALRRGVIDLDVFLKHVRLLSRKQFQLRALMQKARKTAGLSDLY

C[C@H](NC(=O)/C(C#N)=C/c1ccc(O)c(O)c1)c1ccccc1
not listed: [8] | [9]
inactive: all other assays above

C=CCN1CCc2c(cc(O)c(O)c2Br)[C@@H](c2ccccc2)C1
not listed: [3] | [8] | [9]
inactive: all other assays above

CCCCCCCCCCCCCCC[C@H](O)[C@H](N)CO
not listed: [3] | [8] | [9]
inactive: all other assays above

O=C(O)CCC(=O)N1CCCC1C(=O)O (centres undefined)
not listed: [3] | [9]
inactive: all other assays above

CCCCOC(=O)NS(=O)(=O)c1sc(CC(C)C)cc1-c1ccc(Cn2c(CC)nc3c(C)cc(C)nc32)cc1
inactive: [1] | [2] | [4] | [5] | [6]

CC(=O)C(C)=O
not listed: [2] | [7]
inactive: all other assays above

O=C1OC(=O)C2C3CCC(O3)C12 (centres undefined)
not listed: [7] | [8] | [9]
inactive: all other assays above
